In PubChem BioAssay (NCI):
The panel holds about 79,000 compounds, 15% with a hit somewhere; the sample as a whole holds those more often. Cut-off read from the data, not from the text of the source: active = growth inhibition above about 70%; inactive = the rest. Where a SMILES comes first, the peptide text is derived from it. [ ]: non-standard residue; d: D form. The star is where a group is joined. ξ: configuration not given here. ONb = O=[N+]([O-])c1ccc(CO*)cc1; Boc = CC(C)(C)OC(=O)*; ξP = O=C(O)C1CCCN1

Key:
[1] = NCI Yeast Anticancer Drug Screen. Data for the rad50 strain (AID 155);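 note: 0% = growth of vehicle-only cultures of the same strain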; conditions: S. cerevisiae rad50 strain growth inhibition; at 50.0 µM; hits give high values
Method in brief: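 A DNA repair-deficient yeast mutant serves as the test organism; compound-induced growth inhibition is calculated against vehicle-treated cells.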

[2] = NCI Yeast Anticancer Drug Screen. Data for the mec2-1 strain (AID 157); conditions: S. cerevisiae mec2-1 strain, at 50.0 µM, hits give high values
Method in brief: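 mec2-1 yeast strain, carrying an alteration in DNA damage repair or cell cycle control, was exposed to compounds; growth inhibition was measured relative to vehicle-treated controls.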

[3] = NCI Yeast Anticancer Drug Screen. Data for the sgs1 mgt1 strain (AID 161);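 note: 0% = growth of cultures given vehicle only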; conditions: S. cerevisiae sgs1 mgt1 strain, at 50.0 µM, hits give high values
Method in brief: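 Yeast cells carrying a defined DNA-repair defect were exposed to test compounds. Growth inhibition was measured relative to vehicle-treated controls.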

[4] = NCI Yeast Anticancer Drug Screen. Data for the cln2 rad14 strain (AID 165);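 note: 0% = growth equal to vehicle treated cultures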; conditions: S. cerevisiae cln2 rad14 strain, at 50.0 µM, hits give high values
Method in brief: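 Yeast carrying cln2 and rad14 alterations (cell cycle control and DNA damage repair) were exposed to compounds. Growth inhibition was measured against vehicle-treated controls.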

[5] = NCI Yeast Anticancer Drug Screen. Data for the bub3 strain (AID 167); conditions: S. cerevisiae bub3 mutant strain, at 50.0 µM, hits give high values
Method in brief: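 Inhibition values come from growth of compound-treated mutant yeast normalised to vehicle-treated controls.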

[6] = NCI Yeast Anticancer Drug Screen. Data for the mlh1 rad18 strain (AID 175); conditions: S. cerevisiae mlh1 rad18 strain growth inhibition; at 50.0 µM; hits give high values
Method in brief: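 Growth inhibition of the yeast strain was measured after compound exposure and expressed relative to vehicle-treated controls. The strain carries defined defects in DNA damage repair.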

Measured: growth inhibition

CC(=O)CC(OC(C)=O)C1=CCC2C(CC1C)OC(=O)C2C (centres undefined)
inactive: [1] 45.8% | [2] 9.8% | [3] -22.6% | [4] -0.65% | [5] -36.5% | [6] -56.6%

Cc1cccnc1Nc1ncccc1C
inactive: [1] 13.8% | [2] -18.8% | [3] 10.9% | [4] 14.3% | [5] 8.3% | [6] 10.8%

O=c1[nH][nH]c(=O)c2c1ccc1oc3ccccc3c12
inactive: [1] -13.8% | [2] 0.55% | [3] -20.7% | [4] 28.2% | [5] 2.55% | [6] 4.4%

CN(C)N=Nc1ccccc1
inactive: [1] 38.2% | [2] -14.2% | [3] 0% | [4] 15.4% | [5] -1.65% | [6] 29.2%

CC[C@]1(O)C(=O)OCc2c1cc1n(c2=O)Cc2cc3c(N)cccc3nc2-1
inactive: [1] 16.1% | [2] 14% | [3] 9.75% | [4] -0.25% | [5] 14.2% | [6] 45%

Cn1c(=O)c2[nH]c(/N=N\n3ccc4ccccc43)nc2n(C)c1=O
inactive: [1] 2.1% | [2] 21.6% | [3] -5.6% | [4] -8.85% | [5] 24.6% | [6] 4.1%

CC(Cc1ccccc1)Nc1ccccc1 (centres undefined)
inactive: [1] 17.8% | [2] 3.5% | [3] 31.4% | [4] -10.3% | [5] -12.5% | [6] 62.4%

c1ccc(-c2nc(-c3ccccc3)c(-c3ccccc3)[nH]2)cc1
inactive: [1] -0.85% | [2] 28.1% | [3] 12.2% | [4] 11.2% | [5] 5.05% | [6] -36.2%

N#CCN1CCOCCOCCN(CC#N)CCOCCOCC1
inactive: [1] 3.1% | [2] -0.75% | [3] 5.75% | [4] 19.7% | [5] 7.4% | [6] 42.1%

CC(CNC(=O)c1ccccc1)(CNC(=O)c1ccccc1)[N+](=O)[O-]
inactive: [1] 8.95% | [2] 1.35% | [3] -3.2% | [4] 6.75% | [5] 0.8% | [6] 3.85%

CCc1cccc(C(=O)O)c1N
inactive: [1] 26.4% | [2] 5.75% | [3] 15.7% | [4] 3.65% | [5] -3.75% | [6] 0.9%

O=C(c1ccccc1)N1OC2C=CC1CC2 (centres undefined)
inactive: [1] 4.6% | [2] 4.6% | [3] 5.1% | [4] -34.2% | [5] -2.1% | [6] -1.8%

C[C@@H]1Nc2ccccc2[C@H]1C
inactive: [1] -25.6% | [2] -37.5% | [3] -53.1% | [4] 7.75% | [5] -42.6% | [6] -8.1%

Cn1c2c(c3ccccc31)=NN1CCN=C1N=2
inactive: [1] 11.2% | [2] -2.95% | [3] -0.15% | [4] -28.2% | [5] 17.2% | [6] 4%

CN1CCOc2c1cnn(CCO)c2=O
inactive: [1] -52.2% | [2] -15.4% | [3] -22.4% | [4] -10.4% | [5] -4.2% | [6] -7.6%

CCCCOC(=O)c1ccc(Cl)c(Cl)c1
inactive: [1] -1.7% | [2] -3.2% | [3] -14.9% | [4] -32.9% | [5] 3% | [6] 7.45%

CC(=O)c1ccc2ccccc2c1O
inactive: [1] 2.6% | [2] -11.7% | [3] -25.5% | [4] -11.1% | [5] -3% | [6] -5.45%

COc1ccc(CSCc2cc(OC)c(OC)c(OC)c2)cc1
inactive: [1] -13.5% | [2] 16.8% | [3] -24.1% | [4] 0.3% | [5] 51.2% | [6] -2.15%

O=C(OCCNC1CCCCC1)c1ccc([N+](=O)[O-])cc1
inactive: [1] 8.85% | [2] 2.5% | [3] 1.45% | [4] -43.5% | [5] -4.5% | [6] 11.3%

CCCCN1C(=O)C(NC(C)=O)C1COC(C)(C)C (centres undefined)
inactive: [1] -21.9% | [2] -5.2% | [3] -28.4% | [4] -8.65% | [5] -28.1% | [6] -35.5%

Cc1ccc(NC(=O)OCCOc2c(C(C)C)cccc2C(C)C)c([N+](=O)[O-])c1
inactive: [1] -0.8% | [2] -3.3% | [3] 8.55% | [4] -41.9% | [5] -7.7% | [6] 18.4%

O=C(O)c1ccc(Cl)c(N=C/C=C/c2ccccc2)c1
inactive: [1] 1.85% | [2] -37.5% | [3] 6.6% | [4] -15.3% | [5] 3.45% | [6] -6.9%

CC(C)OC(=O)c1cccnc1
inactive: [1] 16.5% | [2] 2.2% | [3] 7.05% | [4] -39% | [5] -1.35% | [6] -2.45%

ClSC(c1ccccc1)(c1ccccc1)c1ccccc1
inactive: [1] 20.2% | [2] 8.9% | [3] 57.6% | [4] 10.6% | [5] -30.9% | [6] 33.4%

O=C(Nc1ncnc2c1ncn2C1CCC(CO)O1)c1ccccc1 (centres undefined)
inactive: [1] -1.35% | [2] 2.15% | [3] 3.7% | [4] 7.45% | [5] 14% | [6] 16.9%

Cc1ccncc1S(=O)(=O)O
inactive: [1] 14.6% | [2] 8.85% | [3] 2.3% | [4] -12.2% | [5] 1.7% | [6] 1.75%

NC(=O)Nc1nc(-c2ccccc2)no1
inactive: [1] -16.7% | [2] 7.15% | [3] -17% | [4] -50.6% | [5] -6.75% | [6] -16.1%

CCCCNC(=O)c1ccc(C(C)C)cc1
inactive: [1] 9.2% | [2] -0.95% | [3] 0.4% | [4] -4.15% | [5] -0.9% | [6] -5.05%

CCCc1c(OC(=O)c2ccc([N+](=O)[O-])cc2)cccc1OC(=O)c1ccc([N+](=O)[O-])cc1
inactive: [1] 20.1% | [2] 1.1% | [3] 12.8% | [4] 18.1% | [5] -3.95% | [6] 7.55%

CC(C)CC(NC(=O)OC(C)(C)C)C(=O)NC(CCC(=O)OCc1ccc([N+](=O)[O-])cc1)C(=O)OCc1ccc([N+](=O)[O-])cc1 (stereo not drawn) (Boc-Leu-Glu(ONb)-ONb; configuration not given here)
inactive: [1] -9.3% | [2] -25.5% | [3] -4.5% | [4] 4% | [5] -10.1% | [6] 8.35%

O=S1(=O)CCC(Br)c2ccccc21 (centres undefined)
inactive: [1] -5% | [2] -0.25% | [3] 0.4% | [4] -38.5% | [5] 8.6% | [6] -12.5%

O=C(CCSC(=S)Nc1ccc(Cl)cc1)NNc1ccccc1
inactive: [1] 1.8% | [2] -25.1% | [3] -0.65% | [4] -30.4% | [5] 6.6% | [6] 18.2%

COC(=O)c1ccc(/C=C2\N=C(C)OC2=O)cc1
inactive: [1] -17.9% | [2] -28.6% | [3] 0.6% | [4] 12.2% | [5] -22.8% | [6] -17.9%

Cc1cc(O)c(C(C)C)cc1NC(=S)Nc1ccc(S(=O)(=O)c2ccc(NC(=S)Nc3cc(C(C)C)c(O)cc3C)cc2)cc1
inactive: [1] 7.55% | [2] 20.1% | [3] 36.9% | [4] 17.9% | [5] 6.65% | [6] 51.2%

C=CCOC(=O)Nc1cccc(O)c1
inactive: [1] 16.9% | [2] -5.95% | [3] 3.2% | [4] -57.6% | [5] -29.6% | [6] 1.4%

CC1=C(C(=O)Nc2c(C)cccc2C)C(c2ccccc2Cl)C(C(=O)Nc2c(C)cccc2C)=C(C)N1
inactive: [1] -39.4% | [2] -6.4% | [3] -27.4% | [4] -20.9% | [5] -13.8% | [6] -11.7%

NCC(=O)N1CCCC1C(=O)NCC(=O)NCC(=O)O (centres undefined) (H-G[ξP]GG-OH)
inactive: [1] 11.6% | [2] 0.95% | [3] 4.8% | [4] -32% | [5] -16.9% | [6] 3.15%

c1ccc(C2CN3CCSC3=N2)cc1 (centres undefined)
inactive: [1] -30.4% | [2] -34.8% | [3] -19.1% | [4] 5.5% | [5] -12.2% | [6] -16.9%

Cc1ccc(O)c(C2CC(C#N)CCN2C)c1 (centres undefined)
inactive: [1] -0.65% | [2] -12.2% | [3] -16.5% | [4] -6.35% | [5] -18.9% | [6] -7.3%
